From PubChem BioAssay (Tox21)
Records with an inconclusive call do not appear. A call without a number means that no potency is given here. A number with no mark means an inactive call. Active and inactive are the calls of the source. Calls follow the shape of the dose curve; as a rule, active = well fitted activation curve with a large enough effect in the repeat runs; inconclusive = weak or mixed curves; inactive = flat fitted curve, though single readings scatter.

Assay: A CellTox Green Cytotoxicity Assay to monitor cytotoxicity in HEK293 cells - 40 hour (AID 1224871); also: nearly all actives have a fitted effect of over 45% in size
Conditions: CellTox Green fluorescence; series mostly up to 76.8 µM
Source text: National Center for Advancing Translational Sciences [NCATS]
NIH Chemical Genomics Center [NCGC]
U.S. Environmental Protection Agency [EPA]
National Institutes of Environmental Health Sciences [NIEHS]
National Toxicology Program [NTP]
Cell-based models are critical for drug discovery. Determining the natural cytotoxic effects resulting from test compounds is an essential research activity. A CellTox Green Cytotoxicity Assay to monitor cytotoxicity in real time of continues cell culture during 40 hours of the compound treatment was used to screen Tox21 10K library compounds in Hek293 cells. CellTox Green Cytotoxicity Assay is a nonlytic, homogeneous, biofluorescent method to measure cytotoxicity in cell culture after experimental manipulation. The assay system uses a proprietary asymmetric cyanine dye that is excluded from viable cells but preferentially stains the dead cell's DNA. […] Viable cells produce no appreciable increases in fluorescence. Therefore, the fluorescence signal produced by the binding interaction with dead cell DNA is proportional to cytotoxicity.
The mixture of Hek293 cell suspension and reagents were dispensed at 600cells/6 ul/well in 1536-well tissue culture treated black solid bottom plates using a Multidrop dispenser. After the assay plates were incubated at a 37 C/5% CO2 incubator for 5 hours, 23 nL of compounds dissolved in DMSO, positive and negative controls was transferred to the assay plate by a pintool work station. The plates were incubated at 37 C for 40 hours. The fluorescence intensity were measured at 0h, 8h, 16h, 24h, 32h and 40h time points using ViewLux plate reader during compound treatment.

SMILES	Potency	cytotoxicity increase
CCCCC(CC)(CO)CO	inactive	
CN1CCC(OC(c2ccccc2)c2ccccc2)CC1	inactive	
O=C(O)Cc1cc(I)c(Oc2ccc(O)c(I)c2)c(I)c1	inactive	
O=C(NN1CCCC1)NS(=O)(=O)c1ccc(Cl)cc1	inactive	
CN1CCC(=C2c3ccccc3CCc3sccc32)CC1	inactive	
COc1ccc2[nH]c(S(=O)Cc3ncc(C)c(OC)c3C)nc2n1 (stereo not given)	inactive	
C=CC[N+]1([C@H]2C[C@H]3[C@@H]4CC[C@H]5C[C@H](OC(C)=O)[C@@H](N6CCCCC6)C[C@]5(C)[C@H]4CC[C@]3(C)[C@H]2OC(=O)CC)CCCCC1	inactive	
CC(C)=CCCC(C)CC=O (stereo not given)	inactive	
CCOC(=O)CC(C)C	inactive	
Cc1cc(CC(=O)O)c(C)n1-c1ccc(Cl)cc1	inactive	
CCCCCCCCN(C)C	inactive	
O=C(O)COC(=O)Cc1ccccc1Nc1c(Cl)cccc1Cl	inactive	
CC(C)CCCCCCOC(=O)c1ccc(C(=O)OCCCCCCC(C)C)c(C(=O)OCCCCCCC(C)C)c1	inactive	
C#CCOC(=O)[C@@H](C)Oc1ccc(Oc2ncc(Cl)cc2F)cc1	inactive	
O=S1(=O)N=C(O)c2ccccc21	inactive	
C=CC(=O)OCCOC(=O)CCC(=O)O	inactive	
CCCCCCCCCCCCCCCBr	inactive	
CC[C@]12CCCN3CCc4c(n(c5ccccc45)C(=O)C1)[C@@H]32	inactive	
CC(C)CC=O	inactive	
CN(C)CCCOc1nn(Cc2ccccc2)c2ccccc12	inactive	

SMILES	Potency	cytotoxicity increase
C=CCCCCCC	inactive	
O=C(C(=O)c1ccc(Br)cc1)c1ccc(Br)cc1		0.336% [at 15.8 µM]
N#Cc1cc2ccccc2c2ccccc12	inactive	
Cn1c(NCCN(CCO)CCCc2ccc([N+](=O)[O-])cc2)cc(=O)n(C)c1=O	inactive	
O=C(NS(=O)(=O)/C=C/c1cccs1)c1ccc(F)cc1Br	inactive	
CC[C@H](C)[C@H](N)C(=O)O	inactive	
CCOc1ccc2[nH]cc(C(=O)NCc3ccccc3)c(=O)c2n1	inactive	
Cc1ccc(C(N)=O)cc1N	inactive	
c1ccc(-c2nc[nH]c2-c2ccccc2)cc1	inactive	
Cc1ccc(C(C)c2ccc(C)c(C)c2)cc1C	inactive	
CN1CCN(C2=Nc3ccccc3Sc3ccc(Cl)cc32)CC1	inactive	
CCCc1ccccc1	inactive	
N#Cc1c(F)cccc1F	inactive	
COc1ccccc1OC(=O)Oc1ccccc1OC	inactive	
NCCCN(CCO)CCO	inactive	
O=C1CCCCCO1	inactive	
CCCOc1ccc2nc(NC(=O)OC)[nH]c2c1	inactive	
CC(C)c1ccccc1C(C)C	inactive	
c1ccc(CNCc2ccccc2)cc1	inactive	
CC(C)(C)c1ccc(S)cc1	inactive	
